Only a selection was taken, and hits are over-represented in it overall.
Tgondii IFNg = blocks Toxoplasma gondii growth in the presence of IFN-gamma | activity change, negative = inhibition, % (test concentration not listed) | 69,000 compounds, 3.8% hits | AID 1259416 | Toxoplasma gondii growth in IFN-gamma-treated host cells; active compounds read low; in the data active = activity change below about -70%, passing the limit was not always enough;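 also: host cells are HeLa cells infected with Toxoplasma gondii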
Active calls of the source: *; i = inactive.

SMILES	Tgondii IFNg
Cc1ccc(NC(=O)c2cc3cccnc3n(Cc3ccc(F)cc3)c2=O)cc1Cl	42.2
COCC1(NC(=O)C(C)N2CCCC2=O)CCCC1 (stereo unspecified)	7.2
COc1ccc(C)cc1NC(=O)c1cc2cccnc2n(Cc2ccc(F)cc2)c1=O	48.9
O=C(NCc1ccccc1F)c1c(O)c2cccnc2n(Cc2ccccc2)c1=O	-111.9*
CC(=O)O[C@H]1C[C@H](O[C@H]2[C@@H](O)C[C@H](O[C@H]3[C@@H](O)C[C@H](O[C@H]4CC[C@@]5(C)C(CCC6C5C[C@@H](O)[C@]5(C)[C@@H](C7=CC(=O)OC7)CC[C@]65O)C4)O[C@@H]3C)O[C@@H]2C)O[C@H](C)[C@H]1O[C@@H]1O[C@H](CO)[C@@H](O)[C@H](O)[C@H]1O (stereo partly specified)	-73.3*
CCCC[N+]1(C)[C@@H]2CC(OC(=O)[C@H](CO)c3ccccc3)C[C@H]1[C@@H]1O[C@@H]12 (stereo partly specified)	5.4
CCn1cnnc1CCNC(C)Cc1ccccc1F (stereo unspecified)	6.9
CN(C)[C@@H]1C(=O)C(C(N)=O)C(=O)[C@@]2(O)C(=O)C3C(=O)c4c(O)cccc4[C@@](C)(O)C3[C@H](O)C12 (stereo partly specified)	15.6
NC(=O)c1ccc(NC(=O)c2cc3cccnc3n(Cc3ccc(F)cc3)c2=O)cc1	-6.4
COCCNC(=O)c1cc2cccnc2n(Cc2ccc(F)cc2)c1=O	-19.9
COc1ccc(NC(=O)c2cc3cccnc3n(Cc3ccc(Cl)cc3)c2=O)cc1OC	58.4
COc1ccc(C[C@H]2NC[C@H](O)[C@H]2OC(C)=O)cc1	-75.4*
c1cnc(N2CCCC3(CCN(Cc4ccncc4)C3)C2)nc1 (stereo unspecified)	60.2
COc1ccc(/C=C/C(=O)C2C(=O)N(C)C34CCCC3C2c2ccccc2O4)cc1 (stereo unspecified)	13.3
Cc1ccc(OC[C@H]2CO[C@H]3CN(Cc4sccc4C)C[C@@H]23)cn1	-48.1
O=C(Cc1ccncc1)N1CCCCN2[C@H](CO)[C@@H](c3ccc(C#Cc4ccccc4F)cc3)[C@H]2C1	-31.6
O=C(Nc1ccc(F)cc1)c1c(O)c2cccnc2n(Cc2ccccc2)c1=O	254.8
Clc1ccc(CSC(Cn2ccnc2)c2ccc(Cl)cc2Cl)cc1 (stereo unspecified)	-83.6*
O=C(c1ccco1)N1CC2CNC(C2)C1 (stereo unspecified)	67.9
Cc1ccsc1CN1CC[C@@]2(C[C@H](OCc3cccnc3)CO2)C1	-1.5
C[C@]12CCC(=O)C=C1CC[C@@H]1[C@@H]2CC[C@]2(C)C(=O)CC[C@@H]12	47.4
Cc1nc(CN2C[C@H](Oc3ccccn3)[C@@H]3OCCC[C@@H]32)cs1	10.5
COc1cc2cc(c1Cl)N(C)C(=O)C[C@H](OC(=O)C(C)C)[C@]1(C)O[C@H]1[C@H](C)[C@@H]1C[C@@](O)(NC(=O)O1)[C@H](OC)/C=C/C=C(/C)C2	-80.5*
COCc1cncc2c1CCN(S(=O)(=O)c1ccccc1)C2	10.2
O=C1C=C2C=CC3CC2(O1)C1CCCCN31 (stereo unspecified)	-50.8
SMILES	Tgondii IFNg
CC(=O)[O][Hg][c]1ccccc1	-72.3*
CC(=O)O[C@@H]1CC2C(C)(C)C(=O)C=C[C@]2(C)C2CC[C@]3(C)C(=CC(=O)O[C@H]3c3ccoc3)[C@@]21C (stereo partly specified)	-87.6*
CCCC1C(c2ccccc2)NC(c2ccccc2)CC1(O)c1ccc(F)cc1 (stereo unspecified)	-97.4*
O=C(Cc1ccc(F)cc1)N1CCN(Cc2ccccc2)CC(Cc2ccccn2)C1 (stereo unspecified)	5.2
COCCO[C@@H]1C[C@@H]2CN(c3ncc(C)cn3)CCN2C1	-53.6
Cn1cc(C2=C(c3cn(C4CCN(Cc5ccccn5)CC4)c4ccccc34)C(=O)NC2=O)c2ccccc21	20.4
O=C(NCc1ccccn1)c1cc2cccnc2n(Cc2ccccc2)c1=O	18.8
CCN1C[C@]2(OC(=O)c3ccccc3NC(C)=O)CC[C@@H](OC)[C@]34C1[C@@H](C[C@H]23)[C@@]1(O)C[C@H](OC)[C@H]2C[C@H]4[C@]1(O)[C@H]2OC	25.7
Cn1cc(C(=O)c2ccc(F)cc2)c2ccnc(Cl)c21	-56.9
NC1(c2ccccc2Cl)CCCCC1=O (stereo unspecified)	11.2
Cc1cnc2c(C(=O)N3C[C@@H]4CN(C)C[C@]4(C(=O)O)C3)cnn2c1	2.7
CC(=O)OC1CC[C@@]2(C)C(CCC3C2CC[C@]2(C)C(C4=CC(=O)OC4)C(OC(C)=O)CC32O)C1 (stereo partly specified)	-79.6*
c1cncc(CO[C@@H]2CN(Cc3ccco3)[C@H]3CCCO[C@@H]23)c1	2.4
O=C1CN=C(c2cccc(Br)c2)c2oc3ccccc3c2N1	-0.2
CN1CCN(c2ccc3ccccc3n2)CC1	1.8
NCCc1ccccn1	23.6
CC(C)c1cccc(C(C)C)c1O	2.3
CO[C@H]1CCC(O[C@H]2CC([C@]3(C)CC[C@]4(C[C@H](O)[C@@H](C)[C@@H]([C@@H](C)/C=C(\C)C(=O)[C@H](C)C[C@H](C)C(=O)O)O4)O3)O[C@]3(O[C@@H](C4O[C@@](O)(CO)[C@H](C)C[C@@H]4C)C[C@@H]3C)[C@@H]2C)O[C@@H]1C (stereo partly specified)	-78.2*
COc1cccc(-c2ccc([C@@H]3[C@H](CO)N4CCCCN(C(=O)Cc5ccncc5)C[C@@H]34)cc2)c1	-36.3
CCc1ccccc1NC(=O)c1c(O)c2cccnc2n(Cc2ccccc2)c1=O	-88.4*
C=CCN1CCN(Cc2cnn(C)c2)Cc2ccc(C)nc21	-2.2
N#CC(C#N)=Cc1ccc([N+](=O)[O-])c(O)c1	13.3
C[C@@]1(CO)[C@H](O)CC[C@@]2(C)[C@H]1CC[C@H]1C[C@@H]3C[C@@]12CC[C@]3(O)CO	-85.9*
Cc1cc(C(=O)N2CC[C@H]3[C@@H]2CCN3CC(C)C)no1	-15.3
CNc1ncccc1C(=O)N1CCC2(CCN(C)C2)CC1	-0.1
SMILES	Tgondii IFNg
O=C(Nc1ccc(F)c(Cl)c1)c1cc2cccnc2n(Cc2ccc(F)cc2)c1=O	-1.6
Oc1cc(Cl)ccc1Oc1ccc(Cl)cc1Cl	-86.9*
CC(C(=O)NCc1cnn2ccccc12)N1CCCC1=O (stereo unspecified)	-0.7
Cc1ccc(NC(=O)c2cc3cccnc3n(Cc3ccccc3)c2=O)cc1	119.1
Fc1cnc(N2CCN(CC3CC3)c3ncccc3C2)nc1	i
CN1CCN(C(=O)COc2cc(-c3ccccc3)nc3ccccc23)CC1	-26.5
O=[N+]([O-])/C=C/c1ccc2c(c1)OCO2	5.0
O=C(NCc1cccnc1)c1cc2cccnc2n(Cc2ccc(F)cc2)c1=O	-48.7
COCCN1CC[C@@H]2C[C@H](C(=O)Nc3cccnc3)O[C@@H]2C1	-45.5
Cc1cc(N2CCCN3CCC[C@H]3C2)nc(-c2ccccc2)n1	1.3
Cc1nn(CCNC(C)Cn2ccnc2)c(C)c1Cl (stereo unspecified)	-2.7
O=C(NC1CCCCC1)c1cc2cccnc2n(Cc2ccc(F)cc2)c1=O	-37.9
COc1cc2ccc(=O)oc2c2ccoc12	3.2
